Paper PMC4336329 (PLoS ONE, 2015)
The whole screen tested about 310,000 compounds, of which about 14,000 (4.5%) showed an effect of 50% or more. Effects have a minus sign here. Only a selection was taken, and strong results are over-represented in it overall.

Biological target: human ether-à-go-go-related gene (hERG) potassium channel (human, UniProt Q12809)
Test: primary screen, population patch clamp on CHO cells stably expressing hERG; higher = less effect of the substance
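Further: peak tail current of the secondary pulse compared with the same well before compound.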

Sequence of human ether-à-go-go-related gene (hERG) potassium channel (Q12809 whole entry, looked up): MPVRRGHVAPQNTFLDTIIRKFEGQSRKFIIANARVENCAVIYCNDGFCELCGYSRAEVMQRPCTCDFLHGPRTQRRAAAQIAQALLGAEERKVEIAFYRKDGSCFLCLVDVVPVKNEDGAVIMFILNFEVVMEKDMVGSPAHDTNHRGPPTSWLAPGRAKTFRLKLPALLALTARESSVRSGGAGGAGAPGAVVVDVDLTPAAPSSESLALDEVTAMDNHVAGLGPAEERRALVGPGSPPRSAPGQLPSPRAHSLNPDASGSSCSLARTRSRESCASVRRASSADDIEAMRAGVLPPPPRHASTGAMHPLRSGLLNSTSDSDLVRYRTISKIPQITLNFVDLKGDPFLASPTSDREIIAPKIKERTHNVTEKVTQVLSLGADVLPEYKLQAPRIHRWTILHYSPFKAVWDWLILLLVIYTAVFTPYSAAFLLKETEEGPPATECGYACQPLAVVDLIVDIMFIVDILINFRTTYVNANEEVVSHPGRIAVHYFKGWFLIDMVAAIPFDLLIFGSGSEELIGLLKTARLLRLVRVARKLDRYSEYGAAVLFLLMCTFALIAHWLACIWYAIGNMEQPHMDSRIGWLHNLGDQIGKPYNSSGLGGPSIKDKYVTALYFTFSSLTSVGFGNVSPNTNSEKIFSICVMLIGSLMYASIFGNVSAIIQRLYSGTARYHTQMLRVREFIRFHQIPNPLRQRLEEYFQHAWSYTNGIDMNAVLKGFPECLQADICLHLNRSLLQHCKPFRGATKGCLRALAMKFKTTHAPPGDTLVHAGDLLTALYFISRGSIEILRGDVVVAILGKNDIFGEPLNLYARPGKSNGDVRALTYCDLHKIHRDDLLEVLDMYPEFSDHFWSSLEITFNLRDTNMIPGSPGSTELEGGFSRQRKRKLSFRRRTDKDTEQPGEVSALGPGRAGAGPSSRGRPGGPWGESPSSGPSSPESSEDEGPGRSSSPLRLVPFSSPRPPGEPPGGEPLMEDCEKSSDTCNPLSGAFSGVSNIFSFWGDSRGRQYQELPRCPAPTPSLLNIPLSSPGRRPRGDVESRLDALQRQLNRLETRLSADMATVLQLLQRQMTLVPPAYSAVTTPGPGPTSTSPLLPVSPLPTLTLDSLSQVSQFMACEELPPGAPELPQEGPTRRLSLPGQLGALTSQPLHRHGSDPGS

| SMILES | hERG current change (%, negative = inhibition) at 10uM |
| --- | --- |
| COc1ccc(C(=O)C2CCCN(C3Cc4ccccc4C3)C2)cc1OC (stereo not drawn) | -76.6% |
| OC(CNCCc1ccccc1)c1ccccc1 (stereo not drawn) | -0.0558% |
| COc1ccc(S(=O)(=O)NCC(=O)N(CC(=O)NCc2ccco2)Cc2ccc(F)cc2)cc1 | 1.94% |
| O=C(Nc1ccccc1N1CCCC1)C1CCN(C(=O)c2ccc(F)cc2)CC1 | -27.8% |
| FC(F)(F)c1ccccc1NC(=S)N1CCN(c2ccccn2)CC1 | 5.12% |
| Cc1ccc2c(c1)nnn2C1CCN(S(=O)(=O)c2cccc(S(=O)(=O)N(C)C)c2)CC1 | -16.7% |
| COc1ccccc1CNC(=O)c1cc2c(s1)CS(=O)(=O)C2 | 10.3% |
| N=c1c(C(=O)NCCN2CCOCC2)cc2c(=O)n3ccccc3nc2n1CCc1ccccc1 | -72.5% |
| CCOc1cc(C(=S)N2CCOCC2)ccc1OS(=O)(=O)c1ccccc1[N+](=O)[O-] | 8.98% |
| O=C(NCc1ccco1)c1ccc(Cl)c(S(=O)(=O)N2CCOCC2)c1 | -7.4% |
| CC1CCN(C(=O)CNC(=O)CNC(=O)Cc2ccccc2)CC1 | 4.9% |
| CC(C)(O)CC[C@@H](O)[C@](C)(O)C1CC[C@@]2(O)C3=CC(=O)[C@]4(O)C[C@@H](O)[C@@H](O)C[C@]4(C)C3CC[C@]12C (stereo partly drawn) | 30.1% |
| OC(COc1cccc2ccccc12)CN1CCN(c2cccc(Cl)c2)CC1 (stereo not drawn) | 1.82% |
| O=CN1CCN(C(=O)c2cccc([N+](=O)[O-])c2)CC1 | -4.11% |
| OCCC1CN(Cc2ccc3cccc(F)c3n2)CCN1Cc1ccccc1 (stereo not drawn) | -15.6% |
| Cc1nc2ncnn2c(N2CCN(c3cccc(C(F)(F)F)c3)CC2)c1C | -64.1% |
| COCCCn1c(SCC(=O)NC2CCCC2)nnc1-c1ccco1 | 9.39% |
| COc1ccccc1S(=O)(=O)Cc1ccc(C(=O)N2CCN(c3ccc(C)cc3)C(C)C2)o1 (stereo not drawn) | -24.6% |
| CN(C)CC/C=C1/c2ccc(F)cc2Sc2ccc(Cl)cc21.Cl | 5.06% |
| COc1ccc(NC(=O)c2cn3c(nc4ccccc43)c(C#N)c2C)cc1 | 3.29% |
| O=C(/C(C=Nc1ccc(Br)cc1)=C(/O)c1ccco1)C(F)(F)F | -52.6% |
| O=C(CCC(=O)N1CCOc2ccccc21)NCCCN1CCCCC1 | 7% |
| COCCN1CCN(C(=O)c2cc(COc3ccc(F)cc3Cl)on2)CC1 | -3.91% |
| O=C(COC(=O)c1cccc(Oc2ccccc2)c1)NCc1ccco1 | 3.19% |
| CCCCn1c(N)c(N(CC)C(=O)CCNC(=O)NC23CC4CC(CC(C4)C2)C3)c(=O)[nH]c1=O | 8.45% |
| Cc1ncc([N+](=O)[O-])n1CCOC(=O)Nc1ccc(Cl)c(Cl)c1 | 1.07% |

| SMILES | hERG current change (%, negative = inhibition) at 10uM |
| --- | --- |
| CCOC(=O)COc1ccc(S(=O)(=O)Nc2ccc3c(c2)OCCO3)cc1 | -3.24% |
| CC(C)Sc1nc(N2CCOCC2)c2c(c1C#N)CC(C)(C)SC2 | 5.69% |
| CCC(=O)N1COC[C@@H]1Cc1ccccc1 | 25.4% |
| Cn1c(Cn2c(=O)sc3ccccc32)nnc1SCc1cccc(F)c1 | -11.6% |
| N/C(=N\[N+](=O)[O-])N1CCN(C(=O)OC2CCCC2)CC1 | 19.4% |
| CCOC(=O)C1(CC2CCCCO2)CCN(S(=O)(=O)c2ccc(OC)cc2)CC1 (stereo not drawn) | -38.3% |
| O=c1c2ccccc2nc(CSc2ncnc3nc[nH]c23)n1-c1ccc(Cl)c(Cl)c1 | 5.27% |
| CCn1ccnc1CN(C)Cc1cn(C)nc1-c1ccccc1F | 13.2% |
| Cl.O=C(CN1CCCC1)Nc1ccc(OC(F)(F)F)cc1 | -41.1% |
| CSc1cccc(NC(=O)C2CCCN(c3ncnc4c3nc3n4CCCCC3)C2)c1 (stereo not drawn) | -47.9% |
| C/C(=N/NC(=O)c1ccncc1)c1ccc2c(c1)OCO2 | 13.8% |
| Cc1cc2oc3ccc(NCCCn4ccnc4)cc3c(=O)c2cc1C | 6.32% |
| Cc1cc(C)cc(NC(=O)C2CCCN(S(=O)(=O)c3c(C)noc3C)C2)c1 (stereo not drawn) | -4.34% |
| Cc1cccc(OCC(=O)N2CCN(C(=O)c3ccc([N+](=O)[O-])cc3)CC2)c1 | -68.8% |
| Cc1nonc1C(=O)N/N=C/c1ccc(O)c(O)c1 | -29.7% |
| CC#CC[N+](C)(C)CCCCCCCC.[Br-] | -40.1% |
| COc1ccc(C(=O)CCC(=O)NCCc2c[nH]c3ccccc23)cc1OC | 21.2% |
| COc1cccc2c1OCC(CN1CCN(CCC(C)C)C(CCO)C1)=C2 (stereo not drawn) | -3.37% |
| COC(=O)C1N2C(=O)[C@@H](NC(=O)COc3ccccc3)[C@H]2SC1(C)C (stereo partly drawn) | -4.31% |
| O=C(O)CCn1cc(/C=C2\SC(=S)NC2=O)c(-c2ccccc2)n1 | 21.8% |
| Cc1ccc(N=C(N)N=C(N)N)cc1 | 16.9% |
| CC(C)c1ccc(N(CC(=O)NCCc2ccccc2)C(=O)c2csnn2)cc1 | -60% |
| CCn1cc(C(=O)OCC(=O)OC2CC(C)CCC2C(C)C)c(=O)c2ccc(C)nc21 (stereo not drawn) | -51.8% |
| CN(CCC#N)C(=O)CSc1nc2scc(-c3ccccc3)c2c(=O)[nH]1 | -12.6% |
| COc1ccc(CN2CCC(C(=O)c3ccc(F)cc3)CC2)cc1 | -78.4% |
